Each structure is given as a SMILES string. Screen size: about 85,000 compounds; about 5,100 (6%) were called active. Many of the other results were omitted from the sample, so actives are more common in it than they were. A number with no mark means an inactive call.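 The calls were made as follows: active = viability at or below 40%; inactive = viability above 40%.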

The assay in a line: proliferation blockers of H69AR lung cancer cells, primary screen, cell-based, human, 86K library (AID 598).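 Also: multidrug resistant small cell line overexpressing MRP-1 efflux transporter; 100% = mean luminescence of untreated control wells.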 As to conditions: H69AR lung tumor viability, ATP luminescence, 72 h; at 10 µM; hits give low values.
Take `CCOC(=O)c1c(N)n(CCN2CCOCC2)c2nc3ccccc3nc12`: the viability is 92.9%.

`CCOC(=O)c1c(N)n(Cc2ccccc2)c2nc3ccccc3nc12`: the viability is 74.2%.

Turning to `COc1ccc(-c2nc(CS(=O)CC(=O)N3CCC4(CC3)OCCO4)c(C)o2)cc1` (stereo not given), the viability was 92.7%.

Consider `CCOc1ccc(CN(CCCl)CCCl)cc1C(=O)OC`, for which the viability was 54.1%.

`CCC(=NCc1ccco1)c1c(O)n(Cc2ccccc2)c(=O)[nH]c1=O`: the viability is 71.1%.

Regarding `c1cc2c(cc1CCNC1CCCCCC1)OCO2`, the viability was 73.7%.

For `Cn1c(O)c(C=NCCN2CCNCC2)c(=O)n(C)c1=O`, the viability is 93.2%.

For `CCCCn1c(O)c(C(CC)=NCc2ccco2)c(=O)[nH]c1=O`, the viability was 76.8%.

`Cc1ccc(Cn2c(C)c3cnn(CC(=O)N4CCC5(CC4)OCCO5)c(=O)c3c2C)cc1`: the viability is 37.9% (active).

For `COc1cc(Cn2c(N)c(C(=O)NCc3ccco3)c3nc4ccccc4nc32)cc(OC)c1OC`, the viability is 9.48% (active).

As for `CCCCCn1c(=O)c(C(=O)NCc2ccccn2)c(O)c2ccccc21`, the viability is 20.3% (active).

On to `CCN(N=Nc1nonc1OC)c1nonc1OC`, for which the viability is 95.7%.

`Cc1ccc(N(C)C(=O)Oc2cccc3ccc(C)nc23)cc1`: the viability is 90%.

As to `CCC(=NCCc1ccccc1)c1c(O)n(C2CCCCC2)c(=O)[nH]c1=O`, the viability is 25.3% (active).

Regarding `CC(=O)c1c(C)n(C(C)C)c2ccc(O)cc12`, the viability is 98.6%.

In the case of `COc1ccc(CCn2c(O)c(C=NCCCn3ccnc3)c(=O)[nH]c2=O)cc1OC`, the viability is 87.2%.

In the case of `COc1ccc(CN2CCN(c3ccccc3F)CC2)c(OC)c1`, the viability is 78.7%.

Turning to `CC(=O)c1c(O)n(C2CCCCCC2)c(=O)[nH]c1=O`, the viability is 88.7%.

Take `O=C(CCCn1c(=O)[nH]c2cc(Cl)ccc2c1=O)N1CCC2(CC1)OCCO2`: the viability was 82.2%.

Turning to `CN(C)C(=O)NC(O)C(Cl)(Cl)Cl` (stereo not given), the viability was 103%.
